# The panel holds about 83,000 compounds, 20% with a hit somewhere; the sample as a whole holds those more often.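 Cells were grown in 96-well plates and exposed to the test compound at a single concentration for 48 hours; results are reported as percent growth, with values below 10 considered active.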 A number with no mark means an inactive call. Calls of active or inactive are those of the source.
# Tested on: HL-60(TB) leukemia
# Assay: NCI-60 one-dose screen, 48 h (100 = growth as untreated, 0 = no growth, -100 = all killed)
# Conditions: 10 µM unless noted
row,Compound,growth
1,CCCCC1=C(P(=O)(O)O)N[C@H](C(=O)O)CS1,103%
2,CC(C)(C#N)Nc1ccccc1,105%
3,CN(C)CC1(C)Cc2ccsc2C1O (centres undefined),93%
4,CCC(C)Nc1ccc(NC(C)CC)cc1 (centres undefined),57.5%
5,CCNCCNc1cc(-c2ccc(C(=O)OC)cc2)c(C#N)c2nc3ccccc3n12,-57.2% (active)
6,CCCCCCc1cc2cc(-c3nc4ccccc4[nH]3)c(=Nc3ccccc3C)oc2cc1O,12.2%
7,O=S(=O)(O)C(Nc1ccccc1)c1ccccc1 (centres undefined),87.2%
8,CC(C)=CCC[C@](C)(O)C1CC[C@]2(C)[C@@H]1CC[C@@H]1[C@@]3(C)CC/C(=N\OCCC#N)C(C)(C)[C@@H]3CC[C@]12C (some centres undefined),69.3%
9,O=C(Nc1ccc(-n2cc(-c3ccncc3)c(-c3ccc(Cl)c(O)c3)n2)cc1)Nc1cc(C(F)(F)F)cc(C(F)(F)F)c1,2.94% (active)
10,N#Cc1c(-c2ccc(Cl)cc2)nc(NN=Cc2cccc(Cl)c2)nc1N1CCOCC1,71.5%
11,CC(C)=CCCC(C)c1ccc(C)c2c1OCN(CC1CCNCC1)C2 (centres undefined),13.8%
12,COc1ccc(S(=O)(=O)Oc2ccc(-c3sc4cc(OS(=O)(=O)c5ccc(OC)cc5)ccc4c3C(=O)c3ccc(OCCN4CCCCC4)cc3)cc2)cc1,91.1%
13,CC1CCN(C(=O)CCCl)c2ccccc21 (centres undefined),112%
14,Nc1nc(Cl)cc(NCc2ccc(CNc3cc(Cl)nc(N)n3)cc2)n1,78.7%
15,COc1ccc2nc3c(cc2c1)C(=O)CC(C(F)(F)F)C3 (centres undefined),-15.1% (active)
16,CC1OC(n2c3ccccc3c3c4c(c5c6ccccc6[nH]c5c32)C(=O)N(CCN[C@@H]2CCC[C@H]2N)C4=O)CC(O)C1O (some centres undefined),29.2%
17,Cc1ccc(O)c(C(=O)O)c1,99.5%

row,Compound,growth
1,CC[C@]12C=CCN3CC[C@@]4(c5cc(NC(=O)CCC(=O)O[C@H]6CC[C@H]7[C@@H]8CC[C@H]9CC(=O)CC[C@]9(C)[C@H]8CC[C@]67C)c(OC)cc5N(C)[C@H]4[C@@](O)(C(=O)OC)[C@@H]1OC(C)=O)[C@@H]32,38.6%
2,O=C(O)c1ccc2c(c1Cl)C(=O)c1ccccc1C2=O,56.6%
3,Cc1c(-c2ccc(C3CCCCC3)cc2)nc2ccc(F)cc2c1C(=O)O,24.8%
4,COc1ccc(-c2nc3sc(C)cn3c2/C=C/C(=O)c2cc(OC)c(OC)c(OC)c2)cc1,55.9%
5,Cc1cc(O)cc2c1[C@H]1CC[C@]3(C)[C@@H](O)CC[C@H]3[C@@H]1C=C2,70.6%
6,C=CCCCC(=O)CCC(=O)OCC1O[C@@H](O[C@@H]2C(O)[C@@H](OC(C)=O)C(C)O[C@H]2O[C@H](CC=C)CCCCC)C(O)[C@@H](OC(=O)/C(C)=C/C)[C@@H]1OC(=O)/C=C/c1ccccc1 (some centres undefined),8.45% (active)
7,Cc1cnc(N)nc1OCC(C)(C)CNC(=O)c1cccc(-c2ccc(S(=O)(=O)Nc3ccc4c(c3)N(C(=O)C3CC3)CCC4)cc2)c1,18.2%
8,COc1cc(/C=C/C(=O)c2cccc(-n3cc(-c4ccc(Cl)cc4)[nH]c3=O)c2)cc(OC)c1OC,62.7%
9,C=C(C)[C@@H]1CC[C@]2(C(=O)N3CCNCC3)CC[C@]3(C)[C@H](CC[C@@H]4[C@@](C)(CCC(=O)N5CCNCC5)[C@H](C(=C)C)CC[C@]43C)[C@@H]12,61%
10,COc1ccc2nc(Cl)c(Cn3nnc(Cc4ccccc4)n3)cc2c1,56.6%
11,C=C1C(=O)O[C@H]2[C@H]1CC/C(COC(=O)c1cc3cc(OC)ccc3[nH]1)=C\CC[C@@]1(C)O[C@@H]21,-34.5% (active)
12,COc1cccc(NC(=O)c2sc3nc(C)c(C(O)c4ccccc4)cc3c2N)c1 (centres undefined),-52% (active)
13,CCOC(=O)c1c(C(F)(F)F)n([O-])c2ccc(Cl)cc2[n+]1=O,-65.2% (active)
14,NS(=O)(=O)c1ccc(CCn2c(SCC(=O)c3ccc(Cl)cc3)nc3ccccc3c2=O)cc1,95.5%
15,S=c1sc2c(Cl)nc(-c3cccnc3)nc2n1-c1ccccc1,-52.5% (active)
16,Cc1ccc(Cl)cc1Nc1nc(C(F)(F)F)ccc1C(=O)N/N=C/c1cccnc1,3.36% (active)
17,O=C(COc1cc(O)c2c(=O)cc(-c3ccccc3)oc2c1)Nc1ccccc1,74.5%
